{"source": "PubChem BioAssay (NCATS)", "note": "Results filed as inconclusive are left out. Values without a mark were called inactive. Activity calls are given as the source filed them. The call rests on the fitted dose curve; in most records, active means well fitted cell-killing curve with a large enough effect; inconclusive means small, poorly fitted or top-dose-only effect; inactive means flat fitted curve, though single readings scatter. Peptide text beside a SMILES is read from it. Potency means the concentration at half of the fitted maximal effect.", "data": [{"assay": "Cell Viability - LYMP2-020 (AID 986); further: nearly all actives have a fitted effect of over 55% in size;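 on activity change, negative = viability loss: plate controls were DMSO only for no effect and tetraoctylammonium bromide at 92 µM for full effect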", "conditions": "series mostly up to 92.2 µM; activity change, negative = viability loss: at the top concentration", "how_it_was_run": "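Human lymphoblastoid cells, 2500/well, were pre-incubated 5 hr at 37 C, then exposed to compounds for 24 hr at 37 C in complete medium. Intracellular ATP was read by CellTiter-Glo luminescence, and AC50 was derived by Hill fitting of concentration-response data.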", "units": {"activity change, negative = viability loss": "%"}, "values": [{"smiles": "CN(C)c1ccc2nc3ccc(=[N+](C)C)cc-3sc2c1", "Potency": "7.94 µM (active)"}, {"smiles": "COC(=O)[C@H](Cc1ccccc1)NC(=O)[C@@H](N)CC(=O)O", "note": "(H-Asp-Phe-OMe)", "activity change, negative = viability loss": 12.2}, {"smiles": "c1ccc2[nH]c(-c3cscn3)nc2c1", "activity change, negative = viability loss": -18.6}, {"smiles": "CS(=O)(=O)OCCCCOS(C)(=O)=O", "Potency": "inactive"}, {"smiles": "Nc1ccc(S(N)(=O)=O)cc1", "activity change, negative = viability loss": 6.45}, {"smiles": "NS(=O)(=O)c1cc(C(=O)O)c(NCc2ccco2)cc1Cl", "activity change, negative = viability loss": -3.96}, {"smiles": "CCc1nc(N)nc(N)c1-c1ccc(Cl)cc1", "activity change, negative = viability loss": -23.5}, {"smiles": "CCCc1cc(=O)[nH]c(=S)[nH]1", "activity change, negative = viability loss": 0.64}, {"smiles": "CCCCC(CC)COC(=O)C(C#N)=C(c1ccccc1)c1ccccc1", "note": "(configuration not stated)", "activity change, negative = viability loss": -19.4}, {"smiles": "COc1c2occc2cc2ccc(=O)oc12", "activity change, negative = viability loss": -1.32}, {"smiles": "CC(=O)Nc1ccc(O)cc1", "activity change, negative = viability loss": 0.444}, {"smiles": "Cc1ccc(C)c(OCCCC(C)(C)C(=O)O)c1", "activity change, negative = viability loss": -2.62}]}]}
